This is an account of results in ChEMBL document CHEMBL4513216, “Probing the Open Global Health Chemical Diversity Library for Multistage-Active Starting Points for Next-Generation Antimalarials” (ACS Infect Dis, 2020).

Structures are written as SMILES. The campaign covered roughly 69,000 compounds. About 8,600 (12%) showed an effect of 50% or more. The sample as a whole holds a higher share of strong results than the screen did.

For the test, the system named is Plasmodium berghei. As to the kind of experiment: Screen against P. berghei liver stage (PbLuc), transformed with Luciferase, at 10uM. The class given is functional, HepG2. Conditions: tested at 10 uM.
For the compound `Cn1[nH]c(CNc2cccc(Cl)c2)nc1=O`, the INHIBITION was -0.473%.
For the compound `COc1ccc(CN2CCn3cc(CNC(=O)C4CCC4)nc3C2)cc1`, the INHIBITION is on record as 19.5%.
In the case of `Cc1cc(C)n(CCCN(CCN2CCOCC2)Cc2ccco2)n1`, the INHIBITION is 7.6%.
Then `Cc1cnn(CC2CCN(CC(O)c3ccccc3)CC2)c1` (stereo not given), with 33%; and `Cc1nc(CN2CCO[C@@H]3CN(C(=O)CN(C)C)CC[C@@H]3C2)cs1`, with -9.18%; and `c1cncc(CN2CCc3c(nnn3CC3CC3)C2COCC2CC2)c1` (stereo not given), with 27.4%.
As to `Cc1ncsc1CN1C[C@H]2OCC[C@H]2[C@H](C(=O)NCC2CC2)C1`, the INHIBITION was 34.4%.
As for `CCN1CCOCC2(CCCN(C(=O)c3ccncc3F)C2)C1` (stereo not given), the figure is 27.2%; as for `CS(=O)(=O)NCC1CCCN(C(=O)c2ccc(F)c(F)c2)C1` (stereo not given), 53%; as for `CC(C)c1nc(CN2CCN(C(=O)OC(C)(C)C)C(C)C2)no1` (stereo not given), -9.35%.
Then `Cc1cc(C)n(CC2CCCN2C(=O)c2cccc3c2OCO3)n1` (stereo not given), with 25.15%; and `COC1[C@@H]2CC[C@H]1CN(c1nc(C)nc3sccc13)C2` (stereo not given in full), with 72.6%.
Then `c1ccc(O[C@H]2CC[C@H]3[C@H]2OCCN3Cc2nccs2)nc1`, with 6.8%; and `CCN(C)S(=O)(=O)N1CCCC(c2nc(-c3ccccc3)c[nH]2)C1` (stereo not given), with 89.1%; and `CCCc1cc(CN(C)C2CC(C)(C)NC(C)(C)C2)n[nH]1`, with 11.6%.
As to `N#CCCN(CC1CCCO1)C(=O)c1ccsc1` (stereo not given), the INHIBITION was determined as 57.9%.
As for `CC(C)CN1CC[C@@H]2[C@@H]1CCN2C(=O)N1CCCC1`, the figure is 31.9%; as for `CCCn1nccc1-c1cnc(CC2CCN(C(C)=O)C2)cn1` (stereo not given), 19.3%.
As for `Cc1ccc(N2C[C@@H]3CN(C(=O)NC4CCCC4)C[C@]3(C(=O)O)C2)nn1`, the figure is 56.6%; as for `O=c1cccnn1CC1CN(c2ncc(F)cn2)Cc2nccn2C1` (stereo not given), -3.33%.
As for `Cc1cc(-c2nn(C)c(Cl)c2CN2Cc3ccccc3C(O)C2)no1` (stereo not given), the figure is 51.8%.
On to `CCOC(=O)[C@]12CCCN(Cc3cccs3)C[C@H]1CN(C(C)C)C2`, for which the INHIBITION was determined as 64.3%.
As for `COc1ccc(C(NC(=O)NCc2nnc3n2CCC3)C2CC2)cc1` (stereo not given), the INHIBITION was 50.4%.
Then `CCC(CN1CCCCC1)NC(=O)C1(c2cccc(F)c2)CC1` (stereo not given), with 28.7%; and `O=C(NCc1ccco1)[C@H]1C[C@@H]2CCN(c3nncs3)C[C@H]2O1`, with 13.5%.
Then `COc1ccc(C2Nc3cc(Cl)ccc3C3=NCCN32)cc1O` (stereo not given), with 28%.
As for `COc1ccccc1-c1csc(NC(=O)N2CCN(C)CC2C)n1` (stereo not given), the figure is -9.08%; as for `Cn1ncc2c(N3CCC(CCO)CC3)nc(C(C)(C)C)nc21`, 22.9%.
Regarding `O=S(=O)(CCCN1CCCC1Cn1cccn1)c1ccccc1` (stereo not given), the INHIBITION was determined as 24%.
Then `O=C(CCOc1ccccc1)N1CCCC(c2ncc[nH]2)C1` (stereo not given), with 52.7%.
As for `CCC(CN1CCCC1)n1cncc1-c1cnn(-c2ccc(F)cc2)c1` (stereo not given), the figure is 43.55%; as for `COc1ccc(COCC(O)CSc2ccc(NC(C)=O)cc2)cc1` (stereo not given), 5.75%; as for `COC1COC2(CCN(Cc3ccc4c(c3)OCO4)CC2)C1` (stereo not given), -39.3%.
With `Cc1cc(-c2cnc(C3CC3)nc2CN(C)C(=O)c2ccccn2)on1`, the INHIBITION is -25%.
Take `COC(=O)CC(C1=Cc2ccccc2OC1)c1oc(C)cc(=O)c1O` (stereo not given): the INHIBITION is 11.6%.
As for `C=C(C)COc1ccccc1CN1CCC(NC(C)=O)CC1`, the figure is 19.4%.
Regarding `CCO[C@@H]1CCN(C(=O)c2cscn2)[C@@H]1Cc1cnn(C)c1`, the INHIBITION amounted to 37.5%.
As for `O=C1NCCCCC1NCc1csc(-c2ccc(F)cc2)n1` (stereo not given), the figure is -7.17%; as for `CC(C)(C)Cc1noc2ncc(C(=O)N3CCC3)cc12`, 29%.
As for `CCC(=O)NS(=O)(=O)c1cccnc1Nc1cccc(Cl)c1Cl`, the figure is 42.6%; as for `O=C(C1CCCC1)N1CCC(Nc2ccncn2)CC1`, 49.9%.
Then `Cc1nnc(N2CCCC3(CN(Cc4ccc(C)s4)CCO3)C2)o1` (stereo not given), with 1.81%.
Take `O=C(c1ccc(C2CCCO2)s1)N1Cc2ccccc2C1` (stereo not given): the INHIBITION turned out to be -44.8%.
Then `FC(F)Oc1ccc(CNCc2cc(Br)c3c(c2)OCO3)cc1`, with 80.8%.
As for `CCN(C)C(C(=O)Nc1ccc2c(c1)CCC(=O)N2)c1ccccc1` (stereo not given), the figure is 36.3%; as for `O=C(c1cccc(F)c1)N1CCN2C[C@H](OCc3cccnc3)C[C@H]2C1`, 17.1%; as for `CC(C)CC(=O)N1CCCC2(CC(C(=O)Nc3ccccc3)=NO2)C1` (stereo not given), 3.58%.
Then `Cc1cccc(CNc2n[nH]c(C)n2)c1`, with 33.1%; and `COc1ccccc1NC(=O)NC1(c2noc(CN(C)C)n2)CCCC1`, with 48.1%.
Take `OC1(CN2CCOC(CNc3cccnn3)C2)CCCCC1` (stereo not given): the INHIBITION was found to be 25.4%.
As for `CCn1ccnc1CN1CCN(CCc2ccccn2)CC1C` (stereo not given), the figure is 13.8%; as for `CCO[C@@H]1CCN(C(=O)c2ccnnc2)[C@@H]1Cc1cnn(C)c1`, 69.5%.
Then `CCc1ncnc2c1CCN(CCOC)CC2`, with 32.5%; and `c1ccc(CCNCC2Cn3nncc3CO2)cc1` (stereo not given), with 33%.
As for `COCC1CN(S(=O)(=O)c2cccc(F)c2)Cc2nccn2C1` (stereo not given), the figure is 41.2%; as for `NC(=O)NC(=O)CCN(Cc1ccccc1)CC1CCOCC1`, 6.23%; as for `CCOCCCC(=O)NCC(c1ccccc1)N1CCc2sccc2C1` (stereo not given), 27.6%.
`Cn1cc(CN2C[C@H]3CCC[C@@H](CNc4nccn4C)[C@H]3C2)cn1`: the INHIBITION is 23.1%.
Then `Cc1ccc(OC2CCN(CCn3cncn3)CC2)cc1`, with 86.8%; and `Cc1cc(NC(C)c2n[nH]c(C)n2)n2nc(C)c(C)c2n1` (stereo not given), with 18.4%.
On to `COc1cc(C(=O)NS(=O)(=O)c2cccc(C#N)c2)cc(OC)c1Br`, for which the INHIBITION stood at 34.7%.
Turning to `Cn1cccc1CN1CCc2c(nc(-c3ccccn3)[nH]c2=O)C1`, the INHIBITION was found to be 6.32%.
Consider `CC(=O)N1N=C(Cc2ccccc2)OC1C(=O)NCC(=O)OC(C)(C)C` (stereo not given), for which the INHIBITION was 12.5%.
Consider `Cc1nc2c(c(NCCN3CCOCC3)n1)CCN(C)C2`, for which the INHIBITION turned out to be 7.55%.
As for `CC(C)c1nc(S(=O)(=O)N(C)c2ccc(F)cc2)c[nH]1`, the figure is 54.8%; as for `CC[C@H](C)[C@H](N)C(=O)Nc1nc(-c2cnc(N(C)C)nc2)cs1`, 21.9%; as for `CSc1nnc(CC2CCN(C(=O)Cc3ccncc3)CC2)n1C`, 64.7%.
As for `O=C1C(n2nnc(-c3ccsc3)n2)CCN1CC(F)(F)F` (stereo not given), the figure is -35.9%.
As for `Cc1ccccc1N1CCCN(C(=O)c2cn(C)c3ccccc23)CC1`, the figure is -2.13%.
`COCCN(C)C(=O)Nc1ccc2c(ccn2CC(=O)N(C)C)c1`: the INHIBITION is 19.73%.
As for `CCS(=O)(=O)N1C[C@@H](c2nnc(C)o2)C[C@H]2OCC[C@H]21`, the figure is 18.7%; as for `O=C(NCC1CCN(CCc2ccccc2)C1)c1c(F)cccc1F` (stereo not given), 45.1%.
With `Cc1ccc(CN2Cc3c(C(=O)N4CCOCC4)nn(C)c3C2)s1`, the INHIBITION is -17.1%.
On to `OCCOc1ccc(NCc2cccc3cccnc23)cn1`, for which the INHIBITION was -37.7%.
Then `CC(C)N1CCO[C@H]2CN(Cc3cc[nH]n3)C[C@H]21`, with 29.4%; and `CN(C)Cc1nc(C(C)(C)NC(=O)c2ccnn2C)no1`, with 57.6%; and `COCC(=O)N1CCCC1c1cc(N2CCN(C(C)=O)CC2)cc(C)n1` (stereo not given), with 18.9%.
Then `Cc1cnn(CCC(=O)N(CC2CN(C)CCO2)c2nccs2)c1` (stereo not given), with -31.6%; and `CC(Nc1c(F)cc(C#N)cc1F)c1cccc(S(N)(=O)=O)c1` (stereo not given), with -68.1%; and `O=C(Cc1cccnc1)N1CCC2(CC1)CCN(C1CCOC1)C2` (stereo not given), with 53.4%.
As for `Cc1cccc(OCCC(=O)N(C)CCNS(C)(=O)=O)c1C`, the figure is 7.11%.
As for `Cc1cc(C)cc(C(=O)NCCCNc2ncccn2)c1`, the INHIBITION is on record as 55.4%.
As for `CCOc1ccc(Cl)cc1C1CCCCN1` (stereo not given), the INHIBITION came to 54.9%.
Then `O=C(NC1CC1)[C@H]1C[C@@H]2CCN(CCc3ccccc3)C[C@H]2O1`, with 44.4%.
Turning to `CCCNC(=O)c1sccc1N(C)S(=O)(=O)c1ccc(Cl)cc1`, the INHIBITION is given as 23.7%.
Then `COCC(=O)N1C[C@H]2CNC[C@@]2(C(=O)NCc2cc(C)n[nH]2)C1`, with 59.5%; and `CC(O)c1cn(CC2CCN(C(=O)c3cccc(N(C)C)c3)CC2)nn1` (stereo not given), with 55.7%; and `CCN(c1ccc(C(=O)N2CCCC2c2cnn(C)c2)cn1)C(C)C` (stereo not given), with 48.4%.
As for `O=C(COc1cccc(F)c1)N1CCCCC1c1ccn2ccnc2n1` (stereo not given), the figure is 1.11%; as for `O=C1COC2(CCN(Cc3ccsc3)CC2)CN1`, 24.9%; as for `CC(C)[C@@H](C)NC1CCN(c2ccc(-n3ccnc3)cc2)CC1`, 16.6%.
As for `CN1[C@H](Cn2cccn2)C[C@@H]2CN(Cc3cccs3)CC[C@@H]21`, the figure is 28.3%; as for `CCOC(C)c1noc(CN2CCN(c3ccncc3)CC2)n1` (stereo not given), 81%.
In the case of `c1cnc(-c2nc(CN3CCCC(N4CCCC4)C3)cs2)nc1` (stereo not given), the INHIBITION came to -16.817%.
As for `CNC(=O)CN(C)C(=O)c1cc(Cl)c(Cl)n1C`, the figure is 37.1%; as for `COC(=O)CC(c1cccs1)c1oc(C)cc(=O)c1O` (stereo not given), 27.5%.
As for `O=C(O)Cn1ccc2c(Cl)cccc21`, the figure is 19.3%.
Then `COc1cccc(C2c3c(n[nH]c3C)N=C3COC(=O)C32)c1OC` (stereo not given), with -7.77%.
In the case of `CN(C)CC1CSCCCN1C(=O)c1cccc(C(F)(F)F)c1` (stereo not given), the INHIBITION came out at 4.35%.
As for `Cc1n[nH]c2ncc(CNC3CCCN(c4ncccn4)C3)cc12` (stereo not given), the INHIBITION worked out at 73.5%.
Then `O=c1cc2c(nn1CN1CCOCC1)CCC2`, with -1.58%; and `Cc1ccc(CNC(=O)c2ccc(=O)n(C)n2)c(OC2CCCC2)c1`, with 5.91%.
In the case of `CC(C)c1nc(C(=O)N2CCc3ccccc3C2C(=O)O)cs1` (stereo not given), the INHIBITION was 6.61%.
Then `CC(=O)c1ccc(F)cc1-c1cc(NCCO)nc2[nH]ccc12`, with -110%.
Then `FC(F)(F)CCc1ccnc(NCc2csc(N3CCOCC3)n2)n1`, with 69%; and `Cc1cc(=O)n(CCNS(=O)(=O)c2ccccc2)cn1`, with 31.3%.
Then `Cc1cccn2c(=O)cc(CN3CCCC3Cn3cncn3)nc12` (stereo not given), with -30.7%; and `CCOC(=O)N1CCN(C(=O)c2snnc2-c2ccccc2)CC1`, with -7.27%; and `COc1c(C2CCCN2C(=O)c2sc(C)nc2C)c(C)nn1C` (stereo not given), with 8.64%.
As for `CCc1cc(-c2ccnc3c2ccn3C)nc(N2CCOCC2)n1`, the INHIBITION is reported as 51.5%.
